Assay results: PubChem BioAssay (EPA / NIEHS)
Records with an inconclusive call do not appear. Activity calls are given as the source filed them. The calls were made as follows, unless noted: active = hit-call score of the fitted dose curve at least 0.9, where 1 is the maximum; inactive = score below 0.9.

Legend:
[1] = CCTE_Harrill_HTTr_Apoptosis_MCF7: CCTE's 6-hour Apoptosis Assessment for the High-Throughput Transcriptomics (HTTr) Platform, in MCF-7 cells cultured in DMEM + 10% fetal bovine serum, Harrill Lab (AID 2284011)
Method in brief: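 MCF-7 cells in DMEM + 10% FBS exposed 6 h to chemicals over an eight-point dilution series. Caspase-3/7 activation imaged by high-content CellEvent Green staining; fitted bidirectionally versus DMSO.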

[2] = CCTE_Harrill_HTTr_CellCount_MCF7: CCTE's Cell Proliferation Assessment for the High-Throughput Transcriptomics (HTTr) Platform, Harrill Lab (AID 2284012; active = hit-call score of the fitted dose curve at least 0.9, where 1 is the maximum;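 also: cells exposed to compound for six hours; intended direction is loss of nuclei count meaning fewer cells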)
Method in brief: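 MCF-7 cells were exposed for 6 h to an eight-point dilution series; Hoechst-labeled nuclei were counted by high content imaging. Curves were fitted bidirectionally against DMSO as negative control and baseline, with signal loss indicating reduced cell count.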

[3] = UKN5_HCS_SBAD2_neurite_outgrowth: University of Konstanz (UKN) Leist Lab Neurite Outgrowth Assay in human iPSC-derived immature Dorsal Root Ganglia Neurons (UKN5) (AID 2284070); conditions: actives raise or lower the signal
Method in brief: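 Human iPSC-derived immature DRG neurons (SBAD2) on Matrigel with CHIR99021 (1.5 uM), SU5402 (5 uM), DAPT (5 uM); compounds added 1 h post-seeding for 24 h. Calcein-AM neurite area imaged; bidirectional fit vs DMSO.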

[4] = UKN4_HCS_LUHMES_neurite_outgrowth: University of Konstanz (UKN) Leist Lab Neurite Outgrowth Assay in human LUHMES cells (UKN4) (AID 2284206); conditions: actives raise or lower the signal
Method in brief: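 LUHMES neuronal precursors differentiated 2 days, replated without cAMP/GDNF, then exposed to chemicals for 24 h. Neurite area imaged by high-content microscopy after calcein-AM staining; Hoechst H-33342 marks viability. Bidirectional fit versus DMSO.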

[5] = UKN4_HCS_LUHMES_cell_viability: Viability Assessment in the University of Konstanz (UKN) Leist Lab Neurite Outgrowth Assay in human LUHMES cells (UKN4) (AID 2284232)
Method in brief: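 LUHMES cells differentiated 2 days, replated without cAMP/GDNF, then exposed to compounds for 24 h from attachment. Viability read by high-content fluorescence imaging after 30 min live-staining with H-33342 and calcein-AM; bidirectional fit relative to DMSO baseline.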

[6] = IUF_NPC5_oligodendrocyte_differentiation_120hr: Leibniz Research Institute for Environmental Medicine (IUF) 120-hour Oligodendrocyte Differentiation Assay (NPC5) (AID 2284304; active = hit-call score of the fitted dose curve at least 0.9, where 1 is the maximum;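 also: primary human fetal neural progenitor spheres plated to migrate and differentiate; share of O4-positive cells among Hoechst nuclei found by CNN image analysis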)
Method in brief: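 Human fetal neural progenitor spheres (0.3 mm) plated on poly-D-lysine/laminin in N2 differentiation medium and exposed for 120 h at 7 concentrations, with half-medium renewal at day 3. O4-positive cells identified by CNN, expressed as percent of Hoechst nuclei.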

[7] = IUF_NPC4_neurite_area_120hr: Leibniz Research Institute for Environmental Medicine (IUF) 120-hour Neuronal Morphology Assay for Neurite Area (NPC4) (AID 2284305; active = hit-call score of the fitted dose curve at least 0.9, where 1 is the maximum)
Method in brief: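 Neurite area is read out as the mean pixel area, excluding nuclei, of skeletonized TUBB3-positive neurons imaged after 120 h. Primary human neural progenitor spheres differentiated on poly-D-lysine/laminin with compound present from day 0. Activity was referenced to DMSO controls.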

[8] = IUF_NPC1_cytotoxicity_72hr: Cytotoxicity Assessment at 72 hours in the Leibniz Research Institute for Environmental Medicine (IUF) Neural Progenitor Cell Proliferation Assay (NPC1) (AID 2284332; active = hit-call score of the fitted dose curve at least 0.9, where 1 is the maximum;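 also: rising LDH signal means more cytotoxicity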)
Method in brief: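 Single human fetal cortex neural progenitor spheres (GW 16-19, 0.25-0.35 mm) in EGF/FGF proliferation medium were exposed to compound for 72 h at 37C without renewal. Medium LDH release was read as resorufin fluorescence and fitted as gain-of-signal.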

[9] = CCTE_Mundy_HCI_Cortical_Synap_Neur_Matur_BPCount: CCTE's Synaptogenesis and Neurite Maturation Assay in rat cortical cells for Branch Point Count, Mundy Lab (AID 2284211)
Method in brief: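 Branch point number is quantified by automated imaging of fluorescently labelled neurites and synapses in rat primary cortical neurons exposed from DIV 7 to DIV 12. Activity is analysed relative to DMSO negative control.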

[10] = CCTE_Mundy_HCI_Cortical_NOG_NeuriteCount: CCTE's Neurite Outgrowth Assay in rat cortical cells for Neurite Count, Mundy Lab (AID 2284212);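 also: cells fixed about two days after chemical exposure began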
Method in brief: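 Neurite number per cell from high-content imaging of betaIII-tubulin immunostaining, with Hoechst nuclear counterstain.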

[11] = CCTE_Mundy_HCI_Cortical_Synap_Neur_Matur_NeuriteCount: CCTE's Synaptogenesis and Neurite Maturation Assay in rat cortical cells for Neurite Count, Mundy Lab (AID 2284222);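 also: exposure from day 7 to day 12 in vitro with readout at day 12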
Method in brief: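 Rat cortical neurons, 96-well; AraC DIV 5; chemical + media change DIV 7; end DIV 12. Fix PFA/Hoechst, anti-MAP2 + anti-synaptophysin IF. HCI neurite count vs DMSO baseline.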

[12] = CCTE_Mundy_HCI_hNP1_Pro_ResponderAvgInten: CCTE's Proliferation Assay in human neuroprogenitor cells, Mundy Lab (AID 2284224; active = hit-call score of the fitted dose curve at least 0.9, where 1 is the maximum)
Method in brief: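 Proliferation was scored as BrdU labelling intensity in human neural progenitors derived from WA09 embryonic cells, measured 26.25 hours after chemical dosing. Activity was fitted relative to DMSO.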

[13] = CCTE_Mundy_HCI_Cortical_NOG_NeuronCount: CCTE's Neurite Outgrowth Assay in rat cortical cells for Neuron Count, Mundy Lab (AID 2284236; active = hit-call score of the fitted dose curve at least 0.9, where 1 is the maximum;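 also: neurons counted by imaging betaIII-tubulin and Hoechst stained cortical cells; cells exposed to compound for about 48 hours before fixation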)
Method in brief: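 Read-out: neuron number by high-content imaging of betaIII-tubulin (Alexa Fluor-488) and Hoechst-labelled rat primary cortical cells.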

[14] = CCTE_Mundy_HCI_Cortical_NOG_BPCount: CCTE's Neurite Outgrowth Assay in rat cortical cells for Branch Point Count, Mundy Lab (AID 2284237);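 as to AC50: branch points counted about two days after chemical exposure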
Method in brief: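 Measured 50.33 h after dosing, this morphology endpoint uses rat primary cortical cultures labelled for betaIII-tubulin. Branch points are quantified by high-content imaging, with DMSO as negative control and baseline.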

[15] = CCTE_Mundy_HCI_hNP1_Casp3_7: CCTE's Caspase-Glo 3/7 Assay in human neuroprogenitor cells for Apoptosis, Mundy Lab (AID 2284240)
Method in brief: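 Apoptosis is scored by activated caspase-3/7 luminescence in WA09-derived neural progenitor cells, measured 26.5 h after chemical dosing. Values represent gain of signal relative to DMSO vehicle.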

[16] = CCTE_Mundy_HCI_hNP1_CellTiter: CCTE's Cell Titer-Glo 2 Assay in human neuroprogenitor cells for Viability, Mundy Lab (AID 2284241; active = hit-call score of the fitted dose curve at least 0.9, where 1 is the maximum)
Method in brief: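 Human neural progenitor cells (hNP1, WA09-derived) were plated on poly-L-ornithine/laminin and grown 40 to 44 hours at 37 °C, 5% CO2 before chemical addition. Twenty-four hours later, ATP was measured by CellTiter-Glo luminescence; loss of signal versus DMSO indicates reduced viability.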

[17] = CCTE_Mundy_HCI_iCellGluta_NOG_NeuriteLength: CCTE's Neurite Outgrowth Assay in iCellGluta cells for Neurite Length, Mundy Lab (AID 2284318; active = hit-call score of the fitted dose curve at least 0.9, where 1 is the maximum)
Method in brief: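 Automated high-content imaging of betaIII-tubulin (Alexa Fluor-488) and Hoechst-stained cells gave neurite length, normalized to the DMSO baseline.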

[18] = CCTE_Mundy_HCI_iCellGluta_NOG_NeuriteCount: CCTE's Neurite Outgrowth Assay in iCellGluta cells for Neurite Count, Mundy Lab (AID 2284342; active = hit-call score of the fitted dose curve at least 0.9, where 1 is the maximum;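 also: chemical exposure about 48 hours starting 2 hours after plating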)
[19] = CCTE_Harrill_HTTr_Viability_MCF7: CCTE's 6-hour Cell Viability Assessment for the High-Throughput Transcriptomics (HTTr) Platform, in MCF-7 cells cultured in DMEM + 10% fetal bovine serum, Harrill Lab (AID 2284010)
Method in brief: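 Membrane integrity was scored by high-content imaging of propidium iodide dye exclusion after a 6 h exposure across an eight-point dilution series. Data were fitted bidirectionally relative to DMSO as negative control and baseline.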

[20] = Tanguay_ZF_120hpf_MUSC: Oregon State University Tanguay Lab 120 Hour Post-fertilization zebrafish Assay for Muscle Malformation (AID 2284401)
Method in brief: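 Dechorionated Tropical 5D wild-type zebrafish embryos exposed statically from 6 to 120 hpf at 28C, one per well, in 0.64% DMSO. Muscle malformation scored present/absent by brightfield microscopy at 120 hpf, fitted against DMSO.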

Measured: AC50

O=S1OC[C@@H]2[C@H](CO1)[C@]1(Cl)C(Cl)=C(Cl)[C@]2(Cl)C1(Cl)Cl (stereo partly specified)
inactive: [1] | [2]

ClC=C(Cl)CCl
inactive: [1] | [2]

[O-][Cl+3]([O-])([O-])O
inactive: [1] | [3] | [4] | [5] | [6] | [7] | [8]

CC1(C)[C@@H](C=C(Cl)Cl)[C@@H]1C(=O)O[C@@H](C#N)c1ccc(F)c(Oc2ccccc2)c1
not listed: [1] | [2] | [3] | [4] | [5] | [7] | [19] | [20]
inactive: all other assays above

C#CCN(C)[C@H](C)Cc1ccccc1
inactive: [9] | [10] | [11] | [14] | [15] | [16] | [17] | [18]

COP(=S)(Oc1cc(Cl)c(Br)cc1Cl)c1ccccc1 (stereo unspecified)
inactive: [1] | [2]

[Cl-].[Cl-].[Cl-].[Pr+3]
inactive: [19] | [1]

COP(=S)(OC)SCC(=O)N(C)C=O
inactive: [1] | [2]

O=C(O)CCCOC(=O)c1ccccc1C(=O)O
inactive: [19] | [1] | [2]

O=[As](O)(O)O
active: [3] 1.4 µM | [4] 74.5 µM | [5] 71.4 µM

OCC(F)(F)C(F)(F)C(F)(F)C(F)(F)C(F)(F)C(F)(F)CO
inactive: [20]

C=C(C)C(=O)OCCC(F)(F)C(F)(F)C(F)(F)C(F)(F)C(F)(F)C(F)(F)F
inactive: [20]

CCOP(=O)(OCC)SCSC(C)(C)C
active: [10] 75.4 µM | [13] 84.1 µM | [14] 62.1 µM | [17] 9.83 µM | [18] 21.9 µM
inactive: [9] | [11] | [15] | [16] | [6] | [8]

C[C@H](N)Cc1ccccc1
inactive: [9] | [10] | [11] | [13] | [14] | [15] | [16]

O.O.O.O.O.[Cd+2].[Cd+2].[Cl-].[Cl-].[Cl-].[Cl-]
inactive: [12]
active: [13] 76.6 µM | [15] 50 µM
